# Assay outcomes deposited in PubChem by several laboratories.
# Shown are actives, neighbours in structure and some others; about 3.8% of the full set was active somewhere.
# Beta cell apopt: blocks beta cell apoptosis. INS-1E cytokine-induced death, ATP luminescence, 48 h; percent of positive-control rescue, neutral wells zero. protection from apoptosis, % (no concentration beside the values). actives 0.8% (n = 300,000). AID 435005;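 active means Every replicate reaches about 75%, or at least half do and their mean reaches it too, limit read from the data; inconclusive means At least half of replicates reach the limit but their mean does not; inactive means Under half of replicates reach the limit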;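 further: 0% = cytokine-treated negative control wells and 100% = positive control rescue; higher means more ATP so stronger rescue from cytokine killing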
# NTR1 ag: NTR1 (human) agonism | actives 0.17% (n = 330,000) | NTR1-U2OS beta-arrestin-GFP spot imaging, agonist mode | activation, % at 20 µM | AID 493036 | P30989;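 active means activation at or above 40% of the spot to cytoplasm intensity ratio, with at least 20 cells analyzed; inconclusive means wells under 20 cells, flagged as cytotoxic or low count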;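 further: 0% = DMSO without peptide and 100% = 100 nM NTR1 peptide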
# Target sequence (P30989 whole entry, looked up): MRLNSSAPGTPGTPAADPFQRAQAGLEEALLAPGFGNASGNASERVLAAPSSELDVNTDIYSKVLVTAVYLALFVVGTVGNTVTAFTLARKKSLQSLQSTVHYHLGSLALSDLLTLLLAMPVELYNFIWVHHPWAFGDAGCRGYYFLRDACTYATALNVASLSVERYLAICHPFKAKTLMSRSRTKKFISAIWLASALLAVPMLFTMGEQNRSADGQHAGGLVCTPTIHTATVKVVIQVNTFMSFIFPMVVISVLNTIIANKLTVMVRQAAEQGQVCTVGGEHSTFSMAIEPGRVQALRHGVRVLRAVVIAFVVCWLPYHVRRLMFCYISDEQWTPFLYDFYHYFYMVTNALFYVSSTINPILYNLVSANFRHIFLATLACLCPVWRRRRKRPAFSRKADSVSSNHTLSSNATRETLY
# Mdm2-MdmX inh: human Mdm2/MdmX binding inhibition. O15151+Q00987. SaOS-2 split-luciferase Mdm2/MdmX complementation, luminescence. inhibition, % at 8 µM. actives 3% (n = 330,000);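 active means inhibition of at least 50% at 8 µM in the primary screen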
# Jurkat NFkB inh: lowers PMA/ionomycin-induced NF-kB signal in Jurkat cells. inhibition, % at 4 µM. AID 435003. actives 0.53% (n = 330,000). PMA/ionomycin-induced NF-kB luciferase reporter, luminescence; in the data active means inhibition above about 50%
# 697 NFkB inh: lowers PMA/ionomycin-induced NF-kB signal in 697 B cells; 697 B-cell NF-kB luciferase reporter, 16 h; actives 0.33% (n = 330,000); AID 435022; inhibition, % at 4 µM; in the data active means inhibition above about 35%
# Bfl-1 A1 inh: inhibitors of the anti-apoptotic protein A1, read as caspase activation; actives 0.066% (n = 330,000); MEF A1-2A-BIM cells, Caspase-Glo 3/7 luminescence, 3 h; percent of clofoctol response, vehicle zero; caspase activation, % (concentration not given with the values);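 active means over half of replicate activation scores above 10%, or exactly half above 10 with the replicate mean above 10; inconclusive means replicate mean below 10 yet half the replicates above 10; inactive means over half of replicates below 10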
# * = called active by the depositor; ? = inconclusive; · = no result given.
SMILES,Beta cell apopt,NTR1 ag,Mdm2-MdmX inh,Jurkat NFkB inh,697 NFkB inh,Bfl-1 A1 inh
CC(=O)C1=C(c2ccc(Br)cc2)C(=O)c2ccccc2C1=O,107*,·,·,·,·,0
Cc1ccc(NC(=O)Cn2c(O)c(N=NC(=O)c3cc4ccccc4cc3O)c3ccccc32)cc1,102*,·,·,·,·,1
N/C(=N\OC(=O)c1ccc(F)cc1)c1ccccc1,-4,5,-73,-67,-72,-9
O=C(c1ccccc1)c1c2c(cc3sc4ccccc4[n+]13)-c1cccc3cccc-2c13,98*,·,·,·,·,0
Cc1ccccc1NC(=S)N/N=C/c1ccc(O)cc1O,87*,0,29,-37,-152,0
COc1ccc(-c2nc3ccccc3[nH]2)cc1,·,0,-67,-59,-157,-8
O=C(/C=C/c1cc(Br)ccc1O)c1ccco1,10,47*,18,11,-9,0
CN(CC(=O)NCc1ccco1)CC(=O)Nc1ccc(F)c(F)c1F,-6,1,-15,7,-6,0
O=C(c1cc2sccc2n1Cc1ccccc1)N1CCN(c2nc3ccccc3s2)CC1,99*,7,14,32,-12,0
Cc1nnsc1C(=O)NC1CCCc2c1cnn2-c1ccc(C(C)(C)C)cc1 (stereo not given),75*,3,23,46,13,1
Cc1cc(NC(=O)CCSc2nc(-c3ccco3)cc(C(F)(F)F)n2)no1,-10,0,-4,8,8,0
Cc1ccc(S(=O)(=O)/N=C(/Sc2ccccc2C(=O)O)c2ccccc2)cc1,·,0,11,2,-9,1
CCc1ccc(C(=O)NNc2cc(Cl)ccc2Cl)cc1,92*,3,21,20,12,0
CCCCN1CC(COCc2ccccc2)Oc2ccccc2S1(=O)=O (stereo not given),·,2,36,·,12,·
Cc1cccn2c(Nc3ccccc3)c(-c3ccccn3)nc12,78*,2,-5,4,-13,0
N#CC(C(=O)Nc1cccc(Cl)c1)=C1Nc2ccccc2N1,20,0,24,-7,15,0
C[C@H](CO)N1C[C@H](C)[C@@H](CN(C)S(=O)(=O)c2cccs2)Oc2c(NC(=O)CCC(F)(F)F)cccc2C1=O,1,-1,16,3,15,0
CCS(=O)(=O)c1ccc(O)c(NC(=O)c2cc(OC)c(OC)c(OC)c2)c1,0,1,16,-3,28,1
COc1ccc(NC(=O)CN(C)C(=O)CSCc2ccc(C)cc2)cc1,0,-1,6,4,0,0
Oc1ccc(/C=N/Nc2cccc3cccnc23)c(O)c1,·,13,-76,-55,-197,-8
COc1cc(/C=C(\C#N)c2nc3ccccc3[nH]2)ccc1OC(=O)c1ccco1,-5,2,-24,-54,11,-9
Cc1ccc(C23CC4CC(CC(NC(=O)NCCN(C)C)(C4)C2)C3)cc1,-1,3,50,0,-1,1
FC(F)Sc1ccc(N=C2NN=C(c3ccc4c(c3)OCCO4)CS2)cc1,101*,0,-2,-12,-20,0
CCOC(=O)c1c(C)[nH]c(C(=O)N/N=C\c2ccccc2O)c1C,77*,·,·,·,·,-2
CCCOc1ccc(-c2nnc(-c3cccs3)o2)cc1,-3,6,-47,-117,-167,-11
SMILES,Beta cell apopt,NTR1 ag,Mdm2-MdmX inh,Jurkat NFkB inh,697 NFkB inh,Bfl-1 A1 inh
Clc1ccc2c(N/N=C/c3cccc(Br)c3)ccnc2c1,81*,·,·,·,·,-1
COc1ccc(-c2csc(NC(CO)c3nc4ccccc4n3Cc3ccc(C)cc3)n2)cc1 (stereo not given),-3,6,2,6,-15,0
CC(=O)C1=C(C)NC(SCC(=O)c2ccc(Cl)cc2Cl)=C(C#N)C1c1ccco1 (stereo not given),105*,19,25,13,-38,0
COC(=O)C[C@](O)(CCCC(C)(C)O)C(=O)O[C@@H]1C(OC)=C[C@]23CCCN2CCc2cc4c(cc2[C@H]13)OCO4,78*,·,·,·,·,?
COc1cc(Cl)c(CN2CCCC(CO)(Cc3cccc(Cl)c3)C2)cc1OC (stereo not given),·,6,-6,1,-15,1
CCN1CCN(c2ncnc3c2c(-c2ccccc2)cn3-c2ccc(F)cc2)CC1,2,4,36,4,-45,0
COc1cc(-c2nnc(NC(=O)c3ccc(S(=O)(=O)N4CCOCC4)cc3)o2)cc(OC)c1OC,86*,1,32,15,10,1
CN(Cc1ccco1)Cc1ccc(O)c2ncccc12,1,-1,18,5,-5,0
C#CCOCCOCCOCCNc1nc(N2CCN(C(=O)CCCCCCCCCCNC(=O)[C@H]([C@@H](C)CC)n3cc(CCCCN=C(N)N)nn3)CC2)nc(N2CCN(C(=O)CCCCCCCCCCNC(=O)[C@H](CCCCN)n3cc(C[C@@H](C)CC)nn3)CC2)n1,98*,-1,49,9,-34,0
O=[N+]([O-])c1ccc(/C=N/Nc2ccnc3cc(Cl)ccc23)o1,107*,0,18,1,21,0
Cc1ccc(CN2C(=O)/C(=C\c3ccc(C(=O)NCc4cccnc4)cc3)Oc3ccccc32)cc1,99*,2,9,-6,29,0
Oc1ccc(/C=N/N2CCN(C3c4ccccc4-c4ccccc43)CC2)cc1O,4,12,41,-5,-7,29*
Cc1nc(Nc2ccc(S(=O)(=O)N3CCCCC3C)cc2)c2nnn(Cc3ccccc3)c2n1 (stereo not given),76*,10,25,14,-52,0
CC[C@H](C)[C@H](NC(N)=O)C(=O)NNC(=O)c1ccc(COc2cccc3cccnc23)cc1,-3,-4,-18,-6,7,-1
Cc1ccc(NC(=O)CSc2nnc(-c3ccc(S(=O)(=O)N4CCCC4)cc3)o2)cc1C,·,46*,21,-2,9,·
Cc1ccc(N/C(N)=N/c2nc(CSc3nnc(N)s3)cc(=O)[nH]2)cc1,1,1,18,-8,-7,0
O=C(CN1C(=O)C2CC=CCC2C1=O)Nc1cc(C(F)(F)F)ccc1N1CCCC1 (stereo not given),0,1,-10,7,-6,0
O=C1c2ccccc2C(=O)N1CCc1ccccn1,-5,2,20,13,12,0
O=C(NC(=S)Nc1nc(-c2cccc([N+](=O)[O-])c2)cs1)c1ccccc1Cl,1,6,-3,-12,-46,0
CSc1ncccc1C(=O)N1CCN(S(=O)(=O)c2ccc3c(c2)OCCO3)CC1,-3,0,25,-9,8,0
COC(=O)C1=CN(c2cc(C)cc(C)c2)C=C(C(=O)OC)C1c1ccc(OC)c(O)c1,14,5,16,16,-4,0
COc1nc(N(C)C)nc(N(C#N)S(=O)(=O)c2ccc(C)cc2)n1,0,-1,-16,4,-11,1
